Assay results from PubChem BioAssay (NCI).
This is part of a sample that, as a whole, favours compounds with a hit. Of some 83,000 tested, about 20% had one in any assay.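 96-well plates, one dose, 48 hours. Percent growth reported; active if below 10.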 Calls of active or inactive are those of the source.

These molecules were tested on KM12 colon (assay: NCI-60 one-dose screen, 48 h (100 = growth as untreated, 0 = no growth, -100 = all killed)). Settings: 10 µM unless noted.
`COc1ccc(N=Nc2c(N)nn3c(N)c(C#N)c(-c4ccc(C)cc4)nc23)cc1` was tested, and the growth was 43.5% (inactive). `O=C1Nc2cc(-c3ccc(NS(=O)(=O)c4ccc(C(F)(F)F)cc4)cc3)ccc2/C1=C/c1ccc[nH]1` was tested, and the growth was 20.8% (inactive). With `COC(=O)c1c(C(=O)OC)c2c3ccccc3c3ccccc3n2c1C(=O)C(F)(F)F` the growth was 106% (inactive). For `COc1cccc(-c2ccc(/C=N/NC(=O)c3[nH]c4ccc(Br)cc4c3-c3ccccc3)s2)c1`, the growth was -14.2% (active). For `COc1ccc(NC(=O)CSc2nnc(-c3ccc(-c4nc5ccccc5[nH]4)cc3)o2)cc1`, the growth was 30.5% (inactive).

These molecules were tested on MDA-MB-468 breast in the same assay as above. Settings: 10 µM unless noted.
For `COc1ccc2[nH]c(=O)cc(-n3ncc(C(=O)/C=C/c4cc(OC)c(OC)c(OC)c4)c3C)c2c1`, the growth was -71.1% (active). In the case of `COc1ccccc1NC(=O)c1ccc(NC(=O)CCl)s1`, the growth is reported as -29.6% (active). For `Cc1ccc(C(C)C)cc1Oc1cccc(-c2c(-c3ccc(C(F)(F)F)cc3)ncn2C2CCNCC2)n1`, the growth was -90.3% (active). With `O=C(c1ccc(O)cc1)C1[C@H](c2ccc(Cl)cc2)[C@@H](c2ccccc2)NC12C(=O)Nc1ccccc12` (stereo partly drawn) the growth was -45.2% (active). `COc1c(B(O)O)cccc1-c1nc2ccc3cn[nH]c3c2c2c1CCCC2` was tested, and the growth was 10.5% (inactive). With `COc1ccc(S(=O)(=O)Nc2ccc(-c3ccc4c(c3)NC(=O)/C4=C\c3ccc[nH]3)cc2)cc1OC` the growth was -56.2% (active). For `Cc1ccc2c(c1)nc(-c1ccccc1)n2CC(=O)N=Nc1c(O)[nH]c2ccc(Cl)cc12`, the growth was -70.2% (active). `Cc1nn(-c2ccccc2)c2nc(C)n(CC(=O)N/N=C/c3ccccc3O)c(=O)c12` was tested, and the growth was -23.3% (active). For `Cc1cc(C)c2[nH]c(=O)c(C(c3nnnn3Cc3ccc4c(c3)OCO4)N3CCN(C)CC3)cc2c1` (stereo not drawn), the growth was 113% (inactive). For `FC(F)(F)CN1CCN(CCn2c(C(F)(F)F)cc3c(Cl)ncnc32)CC1`, the growth was -64% (active). With `O=C1NC(=NC23CC4CC(CC(C4)C2)C3)N/C1=C\c1ccc2ncccc2c1` the growth was 19.4% (inactive). For `COc1cc2cc(C(=O)N3C[C@@H](CCl)c4c3cc(OC(=O)N(CCC(=O)N3CCN(C)CC3)C3CCCCC3)c3ccccc43)[nH]c2c(OC)c1OC`, the growth was -91.8% (active). In the case of `O=C(Cn1c(-c2ccccc2)nc2ccccc21)N=Nc1c(O)[nH]c2ccc(Cl)cc12`, the growth is reported as -18.9% (active). With `Cn1cc(-c2cc(N)n3nc(-c4c[nH]c5ccc(Cl)cc45)cc3n2)c2cccnc21` the growth was -93.7% (active). With `COc1ccc(NC(=O)N/N=C/c2c[nH]c3ccccc23)cc1` the growth was 16.4% (inactive). `C[C@H]1[C@@H](CC(=O)N[C@@H](Cc2coc3ccccc23)B(O)O)O[C@@H]2OC3(C)CC[C@H]4[C@H](C)CC[C@@H]1[C@@]24O3` was tested, and the growth was -49.6% (active). With `CCCCCCCCc1cccc(CC(=O)Nc2ccc(C)cc2C(=O)O)c1` the growth was 73% [25 µM] (inactive). With `CC(C)(C)C(=O)c1c2c(c3ccc4c5ccccc5ccc4n13)C(=O)c1ccccc1C2=O` the growth was 98.7% (inactive). With `CN(C)CCCc1ccc(Nc2cnn(C)c(=O)c2Cl)cc1` the growth was 82.8% (inactive). For `N#Cc1cc(-c2ccnc(Nc3ccc(N4CCN(C5COC5)CC4)cc3)n2)ccc1N1CCCC1`, the growth was 38.8% (inactive). For `O=C(c1ccc(Cl)cc1)C1[C@H](c2ccccc2Cl)[C@@H](c2ccccc2)NC12C(=O)Nc1ccc(Br)cc12` (stereo partly drawn), the growth was -83.2% (active). In the case of `C=CCSc1nnc(-c2ccc(-c3nc4ccccc4[nH]3)cc2)o1`, the growth is reported as 69.3% (inactive). `CCCN(CCC)S(=O)(=O)c1ccc(C(=O)O)cc1.CCCN(CCC)S(=O)(=O)c1ccc(C(=O)O)cc1.[Cl][Pt+2][Cl].[NH2-].[NH2-]` was tested, and the growth was -54.3% (active). For `O=C(Cc1c(-c2cccc([N+](=O)[O-])c2)n(-c2ncnc3c2c(-c2ccccc2)c(-c2ccccc2)n3Cc2ccccc2)[nH]c1=O)c1ccc(Cl)c(Cl)c1`, the growth was -10.4% (active). `Cn1cc(-c2cc(N)n3nc(-c4c[nH]c5ccccc45)cc3n2)c2ccccc21` was tested, and the growth was -79.8% (active). `Clc1ccc(-c2nc3ccc(-c4nnc(SCc5ccccc5)o4)cc3[nH]2)cc1` was tested, and the growth was 11% (inactive). For `N#CC1=C(c2ccco2)Nc2c(c(-c3ccccc3)nn2-c2ccccc2)C12C(=O)Nc1ccc(Cl)cc12` (stereo not drawn), the growth was 42.3% (inactive). In the case of `Cc1ccc(/C=C/C(=O)c2ccc(S(=O)(=O)NCCNc3nc(N(C)C)nc(N4CCOCC4)n3)cc2)cc1`, the growth is reported as 67.3% (inactive). For `Cc1nc2sccn2c1-c1nnc(SCc2ccccc2)o1`, the growth was 52% (inactive). In the case of `Cc1nc2sccn2c1-c1nnc(SCC(C)C)o1`, the growth is reported as 4.49% (active). With `CN(CCSSCCN1CCOCC1)C(=O)Oc1cc2c(c3ccccc13)[C@H](CCl)CN2C(=O)c1cc2cc(OCCCN3CCC3)ccc2[nH]1` the growth was -80% (active). `O=C1/C(=C/c2cnc(-c3ccccc3)s2)SC(=S)N1Cc1ccc2c(c1)OCO2` was tested, and the growth was 43.2% (inactive). With `O=C(Cn1c(-c2ccccc2)nc2ccccc21)N=Nc1c(O)[nH]c2ccc(Br)cc12` the growth was -53.4% (active). In the case of `COc1ccc(N=Nc2c(N)nn3c(N)c(C#N)c(-c4ccc(C)cc4)nc23)cc1`, the growth is reported as 32.4% (inactive). With `O=C1Nc2cc(-c3ccc(NS(=O)(=O)c4ccc(C(F)(F)F)cc4)cc3)ccc2/C1=C/c1ccc[nH]1` the growth was -26.2% (active). For `COC(=O)c1c(C(=O)OC)c2c3ccccc3c3ccccc3n2c1C(=O)C(F)(F)F`, the growth was 92% (inactive). In the case of `COc1cccc(-c2ccc(/C=N/NC(=O)c3[nH]c4ccc(Br)cc4c3-c3ccccc3)s2)c1`, the growth is reported as 7.16% (active). In the case of `COc1ccc(NC(=O)CSc2nnc(-c3ccc(-c4nc5ccccc5[nH]4)cc3)o2)cc1`, the growth is reported as 86.5% (inactive).
